Laboratory results as given in the supplement of paper PMC6992640.

Each compound was assayed on WHIM30 (cells of a triple-negative basal-like breast cancer xenograft) (assay: cell viability of combination (% of vehicle); higher = less cytotoxic). Details: 1 µM; 72 h; partner dose: 10 nM.
Description: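 PDX cells were treated for 72 h with each drug at 1 µM plus carfilzomib (10 nM; 100 nM for WHIM2). Luciferase viability is expressed as percent of vehicle.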

SMILES	cell viability of combination
Cc1cc(C(C#N)c2ccc(Cl)cc2)c(Cl)cc1NC(=O)c1cc(I)cc(I)c1O (stereo not given) [Closantel] + CC(C)C[C@H](NC(=O)[C@H](CCc1ccccc1)NC(=O)CN1CCOCC1)C(=O)N[C@@H](Cc1ccccc1)C(=O)N[C@@H](CC(C)C)C(=O)[C@@]1(C)CO1 [Carfilzomib]	16.8
CCCCCCCCCCCCCCCC[n+]1ccccc1.[Cl-] [Cetylpyridinium Chloride] + CC(C)C[C@H](NC(=O)[C@H](CCc1ccccc1)NC(=O)CN1CCOCC1)C(=O)N[C@@H](Cc1ccccc1)C(=O)N[C@@H](CC(C)C)C(=O)[C@@]1(C)CO1 [Carfilzomib]	11.9
Cc1cc(C(C#N)c2ccc(Cl)cc2)c(Cl)cc1NC(=O)c1cc(I)cc(I)c1[O-].[Na+] (stereo not given) [Closantel Sodium] + CC(C)C[C@H](NC(=O)[C@H](CCc1ccccc1)NC(=O)CN1CCOCC1)C(=O)N[C@@H](Cc1ccccc1)C(=O)N[C@@H](CC(C)C)C(=O)[C@@]1(C)CO1 [Carfilzomib]	17.8
CCCCCCCCCCCCCCCC[N+](C)(C)C.[Br-] [Cetrimonium Bromide (CTAB)] + CC(C)C[C@H](NC(=O)[C@H](CCc1ccccc1)NC(=O)CN1CCOCC1)C(=O)N[C@@H](Cc1ccccc1)C(=O)N[C@@H](CC(C)C)C(=O)[C@@]1(C)CO1 [Carfilzomib]	12
CCCCCCCCCCCC[N+](C)(C)CCOc1ccccc1.[Br-] [Domiphen Bromide] + CC(C)C[C@H](NC(=O)[C@H](CCc1ccccc1)NC(=O)CN1CCOCC1)C(=O)N[C@@H](Cc1ccccc1)C(=O)N[C@@H](CC(C)C)C(=O)[C@@]1(C)CO1 [Carfilzomib]	9.06
